Data: article PMC7862700, “An all-to-all approach to the identification of sequence-specific readers for epigenetic DNA modifications on cytosine”

Tests used:
Assay in all cases: DAPPL (digital affinity profiling via proximity ligation, sequencing); 10 mM Tris-HCl pH 7.5, 50 mM NaCl, 1 mM DTT, 4% glycerol, room temperature, 30 min; GST-TFs on glutathione beads, 16-mer random dsDNA library, 0.1% formaldehyde crosslink after washing; high values mean tight binding
FEV = target: T1, FEV (Homo sapiens, UniProt Q99581 1-238); details: protein: recombinant; tags: N-terminal GST; dsDNA, one strand shown
T1 sequence: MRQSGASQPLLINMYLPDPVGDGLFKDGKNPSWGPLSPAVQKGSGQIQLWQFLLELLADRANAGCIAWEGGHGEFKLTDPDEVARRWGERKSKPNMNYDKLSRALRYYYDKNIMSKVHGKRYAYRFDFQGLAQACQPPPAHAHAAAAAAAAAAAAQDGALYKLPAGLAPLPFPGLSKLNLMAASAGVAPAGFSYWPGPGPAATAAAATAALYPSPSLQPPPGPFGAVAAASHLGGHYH
Outline: (§1)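 In yeast, human transcription factors were expressed with a GST fusion, then pulled down on glutathione beads and given DNA barcodes. Pooled with a tag-only sample, they were exposed to 200 nmole of a 16-mer random double-stranded DNA library (Tris/NaCl/DTT/glycerol buffer, room temperature, 30 min), washed, crosslinked with 0.1% formaldehyde, proximity-ligated using BsaI/T4 ligase for 1 h at 37 °C, PCR-amplified and read on an Illumina NextSeq500. Each hexamer's frequency of reads for a factor, divided by the matching frequency for the tag-only sample, gives the binding signal.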

ETV5 = ETV5 (Homo sapiens, UniProt P41161 1-510); details: protein: recombinant; tags: N-terminal GST; dsDNA, one strand shown
Sequence of ETV5 (P41161 whole entry): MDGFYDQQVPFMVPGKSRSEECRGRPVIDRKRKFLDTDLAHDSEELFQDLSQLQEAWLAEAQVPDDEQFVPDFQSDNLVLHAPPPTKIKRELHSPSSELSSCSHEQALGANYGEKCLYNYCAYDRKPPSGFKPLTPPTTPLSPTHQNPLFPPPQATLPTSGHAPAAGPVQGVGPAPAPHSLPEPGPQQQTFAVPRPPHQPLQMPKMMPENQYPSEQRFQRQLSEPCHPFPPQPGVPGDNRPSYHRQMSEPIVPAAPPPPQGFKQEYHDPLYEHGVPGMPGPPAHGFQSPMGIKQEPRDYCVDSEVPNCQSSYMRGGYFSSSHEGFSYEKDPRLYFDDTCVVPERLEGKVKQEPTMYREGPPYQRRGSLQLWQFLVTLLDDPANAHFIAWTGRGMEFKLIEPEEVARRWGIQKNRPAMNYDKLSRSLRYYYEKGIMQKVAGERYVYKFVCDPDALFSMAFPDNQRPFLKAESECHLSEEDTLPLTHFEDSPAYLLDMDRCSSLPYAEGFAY
Outline: as §1

HSF1 = HSF1 (Homo sapiens, UniProt Q00613 1-529); details: protein: recombinant; tags: N-terminal GST; chain copies: 3; dsDNA, one strand shown
Sequence of HSF1 (Q00613 whole entry): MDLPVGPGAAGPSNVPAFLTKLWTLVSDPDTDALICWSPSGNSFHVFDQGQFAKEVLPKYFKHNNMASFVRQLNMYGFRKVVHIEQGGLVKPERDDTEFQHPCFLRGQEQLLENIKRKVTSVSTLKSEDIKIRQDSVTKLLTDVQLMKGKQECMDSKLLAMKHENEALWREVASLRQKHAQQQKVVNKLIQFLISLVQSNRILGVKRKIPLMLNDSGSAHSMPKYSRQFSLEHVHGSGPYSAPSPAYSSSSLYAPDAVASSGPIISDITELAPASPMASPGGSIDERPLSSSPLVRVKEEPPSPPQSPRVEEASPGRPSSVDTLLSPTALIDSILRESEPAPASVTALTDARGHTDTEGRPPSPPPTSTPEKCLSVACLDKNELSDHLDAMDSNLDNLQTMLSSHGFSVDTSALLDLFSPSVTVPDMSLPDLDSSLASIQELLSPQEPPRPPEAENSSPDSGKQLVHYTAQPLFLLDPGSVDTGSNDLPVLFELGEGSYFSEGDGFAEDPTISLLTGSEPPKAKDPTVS
Outline: as §1

SPIC = target: T2, SPIC (Homo sapiens, UniProt Q8N5J4 1-248); details: protein: recombinant; tags: N-terminal GST; dsDNA, one strand shown
T2 sequence: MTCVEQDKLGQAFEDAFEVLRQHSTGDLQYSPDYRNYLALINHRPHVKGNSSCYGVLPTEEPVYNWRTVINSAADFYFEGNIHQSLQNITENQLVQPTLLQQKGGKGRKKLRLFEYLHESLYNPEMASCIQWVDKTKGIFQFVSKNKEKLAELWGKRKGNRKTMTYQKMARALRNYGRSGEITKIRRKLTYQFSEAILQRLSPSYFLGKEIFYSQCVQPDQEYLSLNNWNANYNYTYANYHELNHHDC
Outline: as §1

ELF4 = ELF4 (Homo sapiens, UniProt Q99607 1-663); details: protein: recombinant; tags: N-terminal GST; dsDNA, one strand shown
Sequence of ELF4 (Q99607 whole entry): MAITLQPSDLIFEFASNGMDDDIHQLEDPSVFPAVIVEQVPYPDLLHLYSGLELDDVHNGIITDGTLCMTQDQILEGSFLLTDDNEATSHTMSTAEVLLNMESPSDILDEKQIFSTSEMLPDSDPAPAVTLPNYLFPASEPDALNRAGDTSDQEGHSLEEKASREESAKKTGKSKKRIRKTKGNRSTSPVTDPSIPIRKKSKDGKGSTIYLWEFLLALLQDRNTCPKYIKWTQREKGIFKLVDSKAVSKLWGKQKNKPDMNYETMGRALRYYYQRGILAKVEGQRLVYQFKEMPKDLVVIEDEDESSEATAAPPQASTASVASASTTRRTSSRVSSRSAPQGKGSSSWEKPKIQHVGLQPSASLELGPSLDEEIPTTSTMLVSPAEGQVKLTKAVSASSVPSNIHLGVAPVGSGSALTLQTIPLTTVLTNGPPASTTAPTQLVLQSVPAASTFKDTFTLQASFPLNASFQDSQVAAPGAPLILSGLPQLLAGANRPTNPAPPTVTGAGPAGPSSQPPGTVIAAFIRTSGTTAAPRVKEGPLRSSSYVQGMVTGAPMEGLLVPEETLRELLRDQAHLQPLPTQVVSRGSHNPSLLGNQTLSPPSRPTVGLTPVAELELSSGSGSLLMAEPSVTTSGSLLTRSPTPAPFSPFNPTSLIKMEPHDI
Outline: as §1

ELK4 = target: T3, ELK4 (Homo sapiens, UniProt P28324-2 1-405); details: protein: recombinant; tags: N-terminal GST; dsDNA, one strand shown
T3 sequence: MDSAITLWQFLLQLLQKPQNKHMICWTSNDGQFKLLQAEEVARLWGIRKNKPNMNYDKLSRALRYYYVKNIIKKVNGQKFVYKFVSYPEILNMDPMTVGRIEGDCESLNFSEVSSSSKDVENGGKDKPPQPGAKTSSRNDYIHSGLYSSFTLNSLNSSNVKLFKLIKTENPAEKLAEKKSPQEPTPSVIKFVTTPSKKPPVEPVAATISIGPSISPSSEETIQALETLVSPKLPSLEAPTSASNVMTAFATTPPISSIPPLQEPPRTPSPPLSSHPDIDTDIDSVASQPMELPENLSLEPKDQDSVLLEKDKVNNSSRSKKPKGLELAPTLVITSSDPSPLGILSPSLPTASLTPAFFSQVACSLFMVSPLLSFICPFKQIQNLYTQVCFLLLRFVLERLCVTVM
Outline: as §1

ETV2 = target: T4, ETV2 (Homo sapiens, UniProt O00321 1-342); details: protein: recombinant; tags: N-terminal GST; dsDNA, one strand shown
T4 sequence: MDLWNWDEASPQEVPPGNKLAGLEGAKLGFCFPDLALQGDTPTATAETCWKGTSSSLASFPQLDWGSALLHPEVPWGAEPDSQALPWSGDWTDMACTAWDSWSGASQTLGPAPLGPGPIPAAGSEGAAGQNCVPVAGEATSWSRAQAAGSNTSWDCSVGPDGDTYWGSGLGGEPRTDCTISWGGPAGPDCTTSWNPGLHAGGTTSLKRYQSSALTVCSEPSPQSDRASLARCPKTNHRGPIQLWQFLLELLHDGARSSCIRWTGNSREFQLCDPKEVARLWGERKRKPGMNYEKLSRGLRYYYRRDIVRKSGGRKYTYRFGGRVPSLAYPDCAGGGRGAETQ
Outline: as §1

ELF3 = target: T5, ELF3 (Homo sapiens, UniProt P78545 1-371); details: protein: recombinant; tags: N-terminal GST; dsDNA, one strand shown
T5 sequence: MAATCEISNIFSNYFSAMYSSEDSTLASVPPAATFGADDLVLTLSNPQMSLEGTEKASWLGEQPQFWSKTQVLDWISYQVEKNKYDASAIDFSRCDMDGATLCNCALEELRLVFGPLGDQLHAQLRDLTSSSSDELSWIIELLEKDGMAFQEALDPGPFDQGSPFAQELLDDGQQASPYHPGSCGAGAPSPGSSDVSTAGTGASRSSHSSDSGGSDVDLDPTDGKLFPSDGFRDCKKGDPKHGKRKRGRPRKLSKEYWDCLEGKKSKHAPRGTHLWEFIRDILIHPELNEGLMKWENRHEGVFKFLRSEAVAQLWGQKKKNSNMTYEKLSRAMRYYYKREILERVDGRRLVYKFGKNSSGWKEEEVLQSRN
Outline: as §1

CRX = CRX (Homo sapiens, UniProt O43186 1-299); details: protein: recombinant; tags: N-terminal GST; dsDNA, one strand shown
Sequence of CRX (O43186 whole entry): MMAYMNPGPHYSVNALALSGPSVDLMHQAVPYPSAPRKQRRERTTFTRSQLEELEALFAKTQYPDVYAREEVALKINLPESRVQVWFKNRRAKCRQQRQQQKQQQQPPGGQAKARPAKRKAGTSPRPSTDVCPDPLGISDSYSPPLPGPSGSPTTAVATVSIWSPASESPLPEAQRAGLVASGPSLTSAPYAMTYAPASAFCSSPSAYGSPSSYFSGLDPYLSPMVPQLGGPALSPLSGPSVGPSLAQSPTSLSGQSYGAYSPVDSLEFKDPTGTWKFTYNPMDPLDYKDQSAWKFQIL
Outline: as §1

ETV1 = ETV1 (Homo sapiens, UniProt P50549 1-477); details: protein: recombinant; tags: N-terminal GST; dsDNA, one strand shown
Sequence of ETV1 (P50549 whole entry): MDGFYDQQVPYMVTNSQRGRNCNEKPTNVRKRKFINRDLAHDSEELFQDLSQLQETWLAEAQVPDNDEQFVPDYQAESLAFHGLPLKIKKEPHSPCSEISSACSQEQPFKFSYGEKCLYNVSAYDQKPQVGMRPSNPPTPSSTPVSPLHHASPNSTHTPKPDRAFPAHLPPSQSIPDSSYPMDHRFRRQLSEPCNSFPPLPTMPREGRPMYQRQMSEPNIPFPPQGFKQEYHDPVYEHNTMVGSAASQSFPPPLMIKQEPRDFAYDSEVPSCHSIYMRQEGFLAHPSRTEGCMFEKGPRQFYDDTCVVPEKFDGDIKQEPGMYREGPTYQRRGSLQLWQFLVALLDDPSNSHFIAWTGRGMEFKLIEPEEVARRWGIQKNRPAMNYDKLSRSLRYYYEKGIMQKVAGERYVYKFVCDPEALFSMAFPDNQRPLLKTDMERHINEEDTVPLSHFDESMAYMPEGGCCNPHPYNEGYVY
Outline: as §1

ERF = target: T6, ERF (Homo sapiens, UniProt P50548 1-548); details: protein: recombinant; tags: N-terminal GST; dsDNA, one strand shown
T6 sequence: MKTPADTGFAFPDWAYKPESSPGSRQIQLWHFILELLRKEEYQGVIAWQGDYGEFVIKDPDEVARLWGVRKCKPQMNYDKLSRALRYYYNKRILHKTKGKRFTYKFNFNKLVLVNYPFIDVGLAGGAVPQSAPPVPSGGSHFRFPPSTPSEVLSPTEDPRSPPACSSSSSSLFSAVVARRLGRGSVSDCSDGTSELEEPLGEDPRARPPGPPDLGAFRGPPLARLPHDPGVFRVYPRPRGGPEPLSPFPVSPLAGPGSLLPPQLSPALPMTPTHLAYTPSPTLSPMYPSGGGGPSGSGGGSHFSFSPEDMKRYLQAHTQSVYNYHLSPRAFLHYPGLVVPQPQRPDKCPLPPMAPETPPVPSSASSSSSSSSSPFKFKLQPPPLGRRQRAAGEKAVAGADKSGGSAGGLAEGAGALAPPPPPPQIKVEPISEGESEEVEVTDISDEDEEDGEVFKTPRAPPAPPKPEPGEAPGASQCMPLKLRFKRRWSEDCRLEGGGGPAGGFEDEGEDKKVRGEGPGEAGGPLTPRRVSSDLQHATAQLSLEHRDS
Outline: as §1

ETV3L = target: T7, ETV3L (Homo sapiens, UniProt Q6ZN32 1-361); details: protein: recombinant; tags: N-terminal GST; dsDNA, one strand shown
T7 sequence: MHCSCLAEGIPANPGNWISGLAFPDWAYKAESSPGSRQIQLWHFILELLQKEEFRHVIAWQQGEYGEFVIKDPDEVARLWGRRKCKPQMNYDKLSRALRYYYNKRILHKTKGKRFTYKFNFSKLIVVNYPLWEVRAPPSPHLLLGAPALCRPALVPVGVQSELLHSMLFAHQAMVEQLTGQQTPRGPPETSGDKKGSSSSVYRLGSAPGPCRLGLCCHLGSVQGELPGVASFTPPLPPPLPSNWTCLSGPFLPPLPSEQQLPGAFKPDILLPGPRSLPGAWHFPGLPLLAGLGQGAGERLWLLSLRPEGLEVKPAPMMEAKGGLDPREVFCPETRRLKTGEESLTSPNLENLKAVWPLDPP
Outline: as §1

ETS2 = target: T8, ETS2 (Homo sapiens, UniProt P15036 1-469); details: protein: recombinant; tags: N-terminal GST; dsDNA, one strand shown
T8 sequence: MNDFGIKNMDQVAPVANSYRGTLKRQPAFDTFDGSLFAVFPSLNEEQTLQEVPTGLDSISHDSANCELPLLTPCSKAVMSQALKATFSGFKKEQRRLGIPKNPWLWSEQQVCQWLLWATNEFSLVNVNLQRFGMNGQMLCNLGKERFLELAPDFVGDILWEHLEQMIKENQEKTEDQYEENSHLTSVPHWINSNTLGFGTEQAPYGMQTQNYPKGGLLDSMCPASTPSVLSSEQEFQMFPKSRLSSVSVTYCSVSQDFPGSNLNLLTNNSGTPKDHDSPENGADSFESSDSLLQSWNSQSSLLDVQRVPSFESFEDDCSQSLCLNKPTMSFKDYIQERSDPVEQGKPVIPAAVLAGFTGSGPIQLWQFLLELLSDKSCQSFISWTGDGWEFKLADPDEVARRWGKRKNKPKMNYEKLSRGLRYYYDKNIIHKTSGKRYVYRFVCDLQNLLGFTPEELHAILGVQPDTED
Outline: as §1

SPDEF = target: T9, SPDEF (Homo sapiens, UniProt O95238 1-335); details: protein: recombinant; tags: N-terminal GST; dsDNA, one strand shown
T9 sequence: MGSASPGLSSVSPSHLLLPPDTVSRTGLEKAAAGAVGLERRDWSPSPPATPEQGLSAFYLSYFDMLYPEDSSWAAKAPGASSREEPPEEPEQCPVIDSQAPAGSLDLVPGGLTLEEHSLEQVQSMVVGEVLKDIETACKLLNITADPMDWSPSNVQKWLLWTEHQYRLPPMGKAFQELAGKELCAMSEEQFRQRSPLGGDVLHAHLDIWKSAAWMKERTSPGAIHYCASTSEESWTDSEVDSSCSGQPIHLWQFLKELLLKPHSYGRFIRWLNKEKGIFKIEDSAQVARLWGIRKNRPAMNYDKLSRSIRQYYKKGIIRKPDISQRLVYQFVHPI
Outline: as §1

ETV7 = target: T10, ETV7 (Homo sapiens, UniProt Q9Y603 1-341); details: protein: recombinant; tags: N-terminal GST; dsDNA, one strand shown
T10 sequence: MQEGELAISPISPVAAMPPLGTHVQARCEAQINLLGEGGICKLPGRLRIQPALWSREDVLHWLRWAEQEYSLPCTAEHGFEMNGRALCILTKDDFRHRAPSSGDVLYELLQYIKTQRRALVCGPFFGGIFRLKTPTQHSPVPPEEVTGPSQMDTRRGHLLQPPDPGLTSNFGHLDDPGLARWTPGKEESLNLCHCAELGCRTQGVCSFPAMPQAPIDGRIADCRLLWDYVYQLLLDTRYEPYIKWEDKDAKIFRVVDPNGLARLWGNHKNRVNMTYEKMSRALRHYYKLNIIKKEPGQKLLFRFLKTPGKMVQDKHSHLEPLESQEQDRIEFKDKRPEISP
Outline: as §1

ELF5 = target: T11, ELF5 (Homo sapiens, UniProt Q9UKW6-2 1-255); details: protein: recombinant; tags: N-terminal GST; dsDNA, one strand shown
T11 sequence: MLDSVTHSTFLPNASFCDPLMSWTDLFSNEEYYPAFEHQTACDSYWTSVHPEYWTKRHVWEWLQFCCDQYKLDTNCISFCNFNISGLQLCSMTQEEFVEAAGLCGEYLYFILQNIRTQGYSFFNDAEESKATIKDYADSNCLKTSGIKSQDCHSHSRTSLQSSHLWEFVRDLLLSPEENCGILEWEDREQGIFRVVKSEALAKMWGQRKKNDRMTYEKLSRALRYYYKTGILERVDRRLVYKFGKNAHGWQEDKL
Outline: as §1

ETV3 = target: T12, ETV3 (Homo sapiens, UniProt P41162-2 1-143); details: protein: recombinant; tags: N-terminal GST; dsDNA, one strand shown
T12 sequence: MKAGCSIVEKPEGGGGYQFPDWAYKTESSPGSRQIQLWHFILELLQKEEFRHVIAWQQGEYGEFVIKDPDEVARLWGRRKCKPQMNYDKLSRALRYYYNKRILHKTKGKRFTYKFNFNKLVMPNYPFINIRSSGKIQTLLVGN
Outline: as §1

ETV6 = ETV6 (Homo sapiens, UniProt P41212 1-452); details: protein: recombinant; tags: N-terminal GST; dsDNA, one strand shown
Sequence of ETV6 (P41212 whole entry): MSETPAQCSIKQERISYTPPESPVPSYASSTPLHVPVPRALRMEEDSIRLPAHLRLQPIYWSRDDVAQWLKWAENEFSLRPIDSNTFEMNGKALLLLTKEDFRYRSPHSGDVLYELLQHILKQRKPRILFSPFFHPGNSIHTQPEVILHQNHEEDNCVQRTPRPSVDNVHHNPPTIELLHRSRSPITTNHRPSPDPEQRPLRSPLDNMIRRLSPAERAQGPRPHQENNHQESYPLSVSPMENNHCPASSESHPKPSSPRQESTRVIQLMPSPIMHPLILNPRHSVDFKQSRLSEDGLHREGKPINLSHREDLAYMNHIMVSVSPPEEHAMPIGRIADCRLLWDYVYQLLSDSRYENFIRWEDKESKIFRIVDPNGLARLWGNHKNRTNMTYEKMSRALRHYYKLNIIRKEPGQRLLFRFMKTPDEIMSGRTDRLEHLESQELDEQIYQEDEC
Outline: as §1

Question: Which binding signal (FEV) does the source give for AAGTTC here?
Answer: 1.29 fold enrichment (6-mer frequency, TF over GST control)

Question: And the binding signal (ETV5)?
Answer: 1.47 fold enrichment (6-mer frequency, TF over GST control)

Question: What about the binding signal (HSF1) of the same sequence?
Answer: 1.94 fold enrichment (6-mer frequency, TF over GST control)

Question: And the binding signal (SPIC)?
Answer: 1.54 fold enrichment (6-mer frequency, TF over GST control)

Question: And the binding signal (ELF4)?
Answer: 1.35 fold enrichment (6-mer frequency, TF over GST control)

Question: And the binding signal (ELK4)?
Answer: 1.41 fold enrichment (6-mer frequency, TF over GST control)

Question: And the binding signal (ETV2)?
Answer: 1.22 fold enrichment (6-mer frequency, TF over GST control)

Question: And the binding signal (ELF3)?
Answer: 1.47 fold enrichment (6-mer frequency, TF over GST control)

Question: What about the binding signal (CRX) of the same sequence?
Answer: 1.22 fold enrichment (6-mer frequency, TF over GST control)

Question: What about the binding signal (ETV1) of the same sequence?
Answer: 1.34 fold enrichment (6-mer frequency, TF over GST control)

Question: And the binding signal (ERF)?
Answer: 1.31 fold enrichment (6-mer frequency, TF over GST control)

Question: What about the binding signal (ETV3L) of the same sequence?
Answer: 1.5 fold enrichment (6-mer frequency, TF over GST control)

Question: And the binding signal (ETS2)?
Answer: 1.55 fold enrichment (6-mer frequency, TF over GST control)

Question: And the binding signal (SPDEF)?
Answer: 1.54 fold enrichment (6-mer frequency, TF over GST control)

Question: What about the binding signal (ETV7) of the same sequence?
Answer: 1.4 fold enrichment (6-mer frequency, TF over GST control)

Question: What about the binding signal (ELF5) of the same sequence?
Answer: 1.57 fold enrichment (6-mer frequency, TF over GST control)

Question: And the binding signal (ETV3)?
Answer: 1.48 fold enrichment (6-mer frequency, TF over GST control)

Question: What about the binding signal (ETV6) of the same sequence?
Answer: 1.52 fold enrichment (6-mer frequency, TF over GST control)
